Each structure is given as a SMILES string. Several values for one entry are separate records, joined by “and”; a condition that tells them apart may be missing. Equal values may be shown once. Results filed as inconclusive are left out. Activity calls are given as the source filed them. Calls come from the whole dose curve; as a rule, active = well fitted curve in the direction sought with a large enough effect in the repeat runs; inconclusive = weak or mixed curves; inactive = no such curve, though single readings can be large; an effect the other way counts as inactive or inconclusive.

Experiment [1] can be described thus: A CellTox Green Cytotoxicity Assay to monitor cytotoxicity in HepG2 cells - 32 hour (AID 1224883). Note: nearly all actives have a fitted effect of over 50% in size. Note: potency is the fitted concentration of half-maximal effect. The gist of the method:
(§1)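 Nonlytic assay: viable cells exclude the dye, so fluorescence scales with cell death. HepG2 at 600 cells/well, compounds added after 5 h, signal read across 40 h.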

A short description of experiment [2]: qHTS RealTime-Glo MT Cell Viability Assay in HepG2 cells - 16 hour (AID 1224885). Note: nearly all actives have a fitted effect of over 50% in size. Note: potency is the fitted concentration of half-maximal effect. In outline: (§2)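 Luminescence read-out: viable HepG2 cells reduce a prosubstrate to a NanoLuc substrate, giving a signal proportional to live cell number. Reads taken at 0, 8, 16, 24, 32 and 40 h of compound exposure at 37 C.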
The nature of experiment [3]: qHTS RealTime-Glo MT Cell Viability Assay in HepG2 cells - 0 hour (AID 1224889). Note: nearly all actives have a fitted effect of over 50% in size. Note: potency is the fitted concentration of half-maximal effect. In outline: as §2
Experiment [4] is described as follows: qHTS assay to identify small molecule antagonists of the estrogen receptor alpha (ER-alpha) signaling pathway using the BG1 cell line in the presence of 0.1 nM 17-beta-estradiol - cell viability counter screen (AID 1259241). Note: nearly all actives have a fitted effect of over 40% in size. Note: potency is the fitted concentration of half-maximal effect. The gist of the method: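 Viability in VM7Luc4E2 cells after 22 hr compound exposure under 0.1 nM 17beta-estradiol stimulation, by CellTiter-Fluor.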

A short description of experiment [5]: qHTS assay to identify small molecule antagonists of the androgen receptor (AR) signaling pathway using the MDA cell line in the presence of 0.5 nM R1881 - cell viability counter screen (AID 1259242). Note: nearly all actives have a fitted effect of over 45% in size. The gist of the method: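 R1881 at 0.5 nM final stimulated MDA-kb2 cells during 16 hr compound treatment at 37C. Cytotoxicity read: CellTiter-Fluor fluorescence after 30 min.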

Experiment [6] can be described thus: qHTS RealTime-Glo MT Cell Viability Assay in HEK293 cells - 24 hour (AID 1224886). Note: nearly all actives have a fitted effect of over 50% in size. Note: potency is the fitted concentration of half-maximal effect. In outline:
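Nonlytic real-time viability readout: viable cells convert prosubstrate to NanoLuc substrate, giving luminescence proportional to live cell number. HEK293, 600 cells/well, compound added after 5 h, continuous culture at 37 C.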
On the technique in general: qHTS replaces the single test concentration by a dilution series.

The nature of experiment [7]: qHTS RealTime-Glo MT Cell Viability Assay in HEK293 cells - 8 hour (AID 1224887). Note: nearly all actives have a fitted effect of over 50% in size. Note: potency is the fitted concentration of half-maximal effect. The gist of the method:
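Tox21 screen in HEK293 using RealTime-Glo MT chemistry, with cells and reagent co-dispensed. Luminescence proportional to viable cell number was captured at intervals during 40 h compound exposure at 37 C.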

Experiment [8] in a line: A CellTox Green Cytotoxicity Assay to monitor cytotoxicity in HEK293 cells - 16 hour (AID 1224888). Note: nearly all actives have a fitted effect of over 35% in size. Note: potency is the fitted concentration of half-maximal effect. The gist of the method: (§3)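 Seeding of HEK293 cells together with cytotoxicity dye preceded a 5 h incubation at 37 C/5% CO2. Test compounds in DMSO were then added and fluorescence monitored across 40 h.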
A short description of experiment [9]: A CellTox Green Cytotoxicity Assay to monitor cytotoxicity in HepG2 cells - 8 hour (AID 1224890). Note: nearly all actives have a fitted effect of over 45% in size. Note: potency is the fitted concentration of half-maximal effect. In outline:
as §1

A short description of experiment [10]: A CellTox Green Cytotoxicity Assay to monitor cytotoxicity in HEK293 cells - 8 hour (AID 1224884). Note: nearly all actives have a fitted effect of over 35% in size. Note: potency is the fitted concentration of half-maximal effect. In outline: as §3

Consider `CC(Cc1ccc(C(C)(C)C)cc1)CN1C[C@@H](C)O[C@@H](C)C1` (stereo partly specified), for which the Potency in [1] was 49 µM (active). The Potency entry in experiment [2], in experiment [3], in [4] and in experiment [5] was “inactive” each time.

For the molecule `CCc1cc(C)cc(CC)c1-c1c(OC(=O)C(C)(C)C)n2n(c1=O)CCOCC2`, the Potency result in experiment [1], in experiment [2], in experiment [6], in experiment [7], in experiment [8] and in experiment [3] was “inactive” throughout. In addition, the Potency entry in experiment [9] and in experiment [5] was “inactive” throughout.

For the molecule `O=C(CCCN1CCC2(CC1)C(=O)NCN2c1ccccc1)c1ccc(F)cc1`, the Potency entry in [1], in [2], in experiment [8], in experiment [3], in [9] and in experiment [5] was “inactive” each time. The Potency in experiment [7] is 16.9 µM (active).

In the case of `CCCN(CCC)c1c([N+](=O)[O-])cc(S(N)(=O)=O)cc1[N+](=O)[O-]`, the Potency is 26.2 µM (active) in experiment [1]; 24.5 µM (active) in [2]; 31.6 µM (active) in experiment [7]; 52.2 µM (active) in experiment [8]; 23.3 µM (active) in experiment [9]. For the same molecule, the Potency result in experiment [3] is “inactive”.

With `N#CCCSCCC#N`, the Potency entry in [1], in [2], in experiment [6], in experiment [7], in [8] and in experiment [3] was “inactive” each time. The Potency result in [4] and in experiment [5] was “inactive” each time.

On to `N#CCCC(Br)(C#N)CBr` (stereo unspecified), for which the Potency in [1] is 30.9 µM (active); in experiment [2], 38.9 µM (active); in [6], 24.5 µM (active); in [7], 49 µM (active); in experiment [8], 54.9 µM (active). For the same molecule, the Potency entry in experiment [3], in [4] and in experiment [5] was “inactive” each time.

Regarding `Nc1ccc(Cl)cc1C(=O)c1ccccc1`, the Potency entry in [1], in experiment [2], in [3], in experiment [9], in experiment [4] and in [5] was “inactive” each time.

Take `CCCCCCCCCBr`: the Potency entry in experiment [1], in experiment [2], in experiment [6], in experiment [7], in [8] and in experiment [3] was “inactive” in each case. The Potency entry in experiment [9], in [4] and in [5] was “inactive” throughout.

Take `CCOC(=O)c1ccccc1S(=O)(=O)NC(=O)Nc1nc(Cl)cc(OC)n1`: the Potency entry in experiment [1], in experiment [2], in [3], in [9], in experiment [4] and in [5] was “inactive” each time.

`CC(=O)/C=C/c1ccc2c(c1)OCO2`: the Potency result in experiment [10], in [2], in experiment [6], in experiment [8], in experiment [3] and in [9] was “inactive” throughout. In addition, the Potency result in [4] and in [5] was “inactive” in each case.

On to `N#Cc1c(-c2ccc(Cl)cc2)[nH]c(C(F)(F)F)c1Br`, for which the Potency in experiment [6] was 1.1 µM (active). The Potency entry in [8], in experiment [9] and in [4] was “inactive” in each case.

As for `Cc1cc(N=Nc2ccccc2C)ccc1N`, the Potency entry in [10], in experiment [8], in [3] and in experiment [9] was “inactive” each time. Besides, the Potency in experiment [6] is 21.9 µM (active) and 19.5 µM (active); in experiment [7] it was 21.9 µM (active) and 19.5 µM (active); in experiment [4] it was 24.3 µM (active).

For `CC(=O)c1cc(C(C)(C)C)cc2c1CCC2(C)C`, the Potency entry in experiment [10], in experiment [2], in [6], in experiment [8], in experiment [3] and in experiment [9] was “inactive” in each case. Moreover, the Potency result in [4] and in experiment [5] was “inactive” each time.

For the molecule `[Cl][Sb]([Cl])[Cl]`, the Potency entry in experiment [10], in [2], in [7], in experiment [8], in experiment [3] and in experiment [9] was “inactive” in each case. Further, the Potency in [4] was 27.3 µM (active).

With `c1ccc(Nc2ccc3ccccc3c2)cc1`, the Potency in experiment [1] was 48.7 µM (active). Besides, the Potency entry in [8], in experiment [3], in experiment [9] and in experiment [4] was “inactive” in each case.

Consider `CC(C)(C)c1ccc(CSc2cnn(C(C)(C)C)c(=O)c2Cl)cc1`, for which the Potency entry in experiment [10], in [8], in [3] and in experiment [9] was “inactive” each time. The Potency in [7] was 7.76 µM (active).

For the molecule `CCCCOCN(C(=O)CCl)c1c(CC)cccc1CC`, the Potency result in experiment [10], in experiment [6], in experiment [7], in [8], in experiment [3] and in experiment [9] was “inactive” throughout. Moreover, the Potency entry in experiment [4] and in [5] was “inactive” each time.

For `CC(C)CC(C)Nc1ccc(Nc2ccccc2)cc1` (stereo unspecified), the Potency entry in experiment [10], in experiment [8] and in experiment [9] was “inactive” in each case. Besides, the Potency is 21.5 µM (active) in experiment [6], 19.2 µM (active) in experiment [7], 24.1 µM (active) in [3] and 53.5 µM (active) in experiment [4].

With `ClC1=C(Cl)C2(Cl)C3C(Cl)C(Cl)CC3C1(Cl)C2(Cl)Cl` (stereo unspecified), the Potency in experiment [10] is 54.8 µM (active); in experiment [7] it was 48.8 µM (active) and 49 µM (active); in experiment [8] it was 54.8 µM (active). In addition, the Potency entry in experiment [3] and in [4] was “inactive” each time.

As to `CCOP(=O)(NC(C)C)Oc1ccc(SC)c(C)c1` (stereo unspecified), the Potency result in experiment [10], in [2], in experiment [3], in [9] and in experiment [4] was “inactive” throughout.

With `Cc1cc(C(C)(C)c2cc(C)c(O)c(C)c2)cc(C)c1O`, the Potency entry in experiment [10], in experiment [8], in experiment [3], in experiment [9], in experiment [4] and in experiment [5] was “inactive” each time. In experiment [6], the Potency is 21.2 µM (active).

As for `BrC(Br)C(Br)(Br)Br`, the Potency result in experiment [2], in experiment [3], in experiment [9], in [4] and in experiment [5] was “inactive” each time. Also, the Potency in experiment [6] is 24.7 µM (active).

In the case of `O=C(O)COc1nc(Cl)c(Cl)cc1Cl`, the Potency entry in experiment [2], in [6], in experiment [7], in [3], in [4] and in experiment [5] was “inactive” each time.
